# From PubChem BioAssay AID1964107 (National Center for Advancing Translational Sciences (NCATS), 2024)
# In all, about 31,000 compounds went through this assay and about 360 (1.2%) were called active. Not shown: some 8% with an inconclusive outcome. Shown is part of a subset that was picked to be rich in actives. A number with no mark means an inactive call. Calls come from the whole dose curve.
# Target: Polyprotein P1234 (Chikungunya virus (strain S27-African prototype)) (UniProt Q8JUX6)
# Experiment: Primary qHTS for inhibitors of NSP2Pro chikungunya virus (CHIKV); note: nearly all actives have a fitted effect of over 60% in size
# Details: FRET peptide cleavage, fluorescence 1 h; series mostly up to 24.9 µM; activity change, negative = inhibition: at the top concentration
# Source text: PI: Natalia J. Martinez Ph.D. National Center for Advancing Translational Sciences (NCATS), National Institute of Health (NIH), Rockville, Maryland Chikungunya virus (CHIKV) is a mosquito-borne RNA virus that has emerged as one of the most important global arboviral threats in the last decade. Although the first CHIKV vaccine has recently been FDA approved for use in healthy adults at increased risk, to date, there are no available antiviral drugs for CHIKV infection. CHIKV nsP2 protease plays a crucial role in the processing of the viral polypeptide precursor to release enzymes required for viral replication, thus making it a promising drug target for antiviral discovery. Here, we established a high-throughput pipeline to identify small molecule inhibitors of nsP2 proteolytic activity. The pipeline is composed of a suite of 1,536-well in vitro assays to support quantitative high-throughput (qHTS) screening campaigns. Specifically, we developed a fluorescence resonance energy transfer (FRET)-based assay using a fluorogenic peptide substrate encompassing an endogenous cleavage site and purified recombinant protease domain (nsP2pro). Using this assay, we interrogated ~37,000 small molecules, including those in drug repurposing libraries as well as chemically diverse and medicinal chemistry-friendly compounds. Hits were selected for follow-up validation against full-length nsP2 and an additional peptide. FRET-based 1,536-well assays for papain, hepatitis C virus NS3-4A, and human furin proteases were implemented to characterize compound selectivity. […] Novel compounds were identified to be potential nsP2 inhibitors and molecular docking analyses were performed to explain the binding mode of selected hits. In vitro antiviral activity was evaluated for a subset of compounds using a high-throughput CHIKV infection assay. To our knowledge, the pipeline presented here is unprecedented for CHIKV antiviral discovery research.
# PROTOCOL TABLE (as described by Inglese J, Shamu CE and Guy RK. 2007) SEQUENCE No. (e.g., 1, 2, 3, etc.); […] (e.g., Cells, Incubation, Reagent, etc.); VALUE; DESCRIPTION. 1; Control / Compound; 20 nL; Echo 655 acoustic dispenser, Greiner 1536-well solid bottom black plate. 2; Enzyme; 4 uL; BioRAPTR FRD liquid dispenser (Beckman Coulter). 3; Incubation; 15 min; room temperature. 4; Reagent; 4 uL; 2.5 uM Peptide 2 substrate. 5; Incubation; 1 hr; room temperature. 6; Detection; Fluorescence; WiewLux microplate reader (PerkinElmer), 525 nm excitation, 598/25 nm emission. NOTES (numbers refer to sequence numbers above). 1. Briefly, 20 nL DMSO, positive control ZnAc (20nM final concentration), and test compounds were transferred into a 1,536-well solid bottom black plate (789176-F, Greiner One) via Echo 655 acoustic dispenser (Beckman Coulter). For primary screens, compounds were tested at 7 concentrations, 1:3 dilution points ranging from 25 uM to 34 nM. Follow-up confirmatory screens were carried out at 11 concentrations, 1:3 dilution points from 25 uM to 0.42 nM. 2. Four uL nsP2pro enzyme mix (150 nM final concentration) in 10 mM Tris-HCl pH 8.0 with 0.01% Tween 20 assay buffer was dispensed into the plate using a BioRAPTR FRD liquid dispenser (Beckman Coulter). 3. The plate was incubated at room temperature (protected from light) for 15 min 4. Four microliter of peptide 2 substrate (2.5 uM final concentration) in assay buffer was added to the plate. 5. After 1 hour, plates were immediately read on a ViewLux high-throughput CCD imager (Exposure = 10 sec, Gain = High, Speed = Slow, Binning = 2X). The above assay was also incorporated in the NCATS HTS facility41, which allowed for robotic liquid and compound dispensing, microplate handling, and fluorescence reading.. REFERENCE: Inglese J, Shamu CE and Guy RK, Reporting data from high throughput screening of small molecule libraries, Nature Chemical Biology, 2007, 3(8): 438-441. doi.org/10.1038/nchembio0807-438.
# % is set by controls: 0 for no effect and ±100 for the full control effect; potency is the fitted concentration of half-maximal effect.
# Sequence of Polyprotein P1234 (Chikungunya virus (strain S27-African prototype)) (Q8JUX6 whole entry, looked up): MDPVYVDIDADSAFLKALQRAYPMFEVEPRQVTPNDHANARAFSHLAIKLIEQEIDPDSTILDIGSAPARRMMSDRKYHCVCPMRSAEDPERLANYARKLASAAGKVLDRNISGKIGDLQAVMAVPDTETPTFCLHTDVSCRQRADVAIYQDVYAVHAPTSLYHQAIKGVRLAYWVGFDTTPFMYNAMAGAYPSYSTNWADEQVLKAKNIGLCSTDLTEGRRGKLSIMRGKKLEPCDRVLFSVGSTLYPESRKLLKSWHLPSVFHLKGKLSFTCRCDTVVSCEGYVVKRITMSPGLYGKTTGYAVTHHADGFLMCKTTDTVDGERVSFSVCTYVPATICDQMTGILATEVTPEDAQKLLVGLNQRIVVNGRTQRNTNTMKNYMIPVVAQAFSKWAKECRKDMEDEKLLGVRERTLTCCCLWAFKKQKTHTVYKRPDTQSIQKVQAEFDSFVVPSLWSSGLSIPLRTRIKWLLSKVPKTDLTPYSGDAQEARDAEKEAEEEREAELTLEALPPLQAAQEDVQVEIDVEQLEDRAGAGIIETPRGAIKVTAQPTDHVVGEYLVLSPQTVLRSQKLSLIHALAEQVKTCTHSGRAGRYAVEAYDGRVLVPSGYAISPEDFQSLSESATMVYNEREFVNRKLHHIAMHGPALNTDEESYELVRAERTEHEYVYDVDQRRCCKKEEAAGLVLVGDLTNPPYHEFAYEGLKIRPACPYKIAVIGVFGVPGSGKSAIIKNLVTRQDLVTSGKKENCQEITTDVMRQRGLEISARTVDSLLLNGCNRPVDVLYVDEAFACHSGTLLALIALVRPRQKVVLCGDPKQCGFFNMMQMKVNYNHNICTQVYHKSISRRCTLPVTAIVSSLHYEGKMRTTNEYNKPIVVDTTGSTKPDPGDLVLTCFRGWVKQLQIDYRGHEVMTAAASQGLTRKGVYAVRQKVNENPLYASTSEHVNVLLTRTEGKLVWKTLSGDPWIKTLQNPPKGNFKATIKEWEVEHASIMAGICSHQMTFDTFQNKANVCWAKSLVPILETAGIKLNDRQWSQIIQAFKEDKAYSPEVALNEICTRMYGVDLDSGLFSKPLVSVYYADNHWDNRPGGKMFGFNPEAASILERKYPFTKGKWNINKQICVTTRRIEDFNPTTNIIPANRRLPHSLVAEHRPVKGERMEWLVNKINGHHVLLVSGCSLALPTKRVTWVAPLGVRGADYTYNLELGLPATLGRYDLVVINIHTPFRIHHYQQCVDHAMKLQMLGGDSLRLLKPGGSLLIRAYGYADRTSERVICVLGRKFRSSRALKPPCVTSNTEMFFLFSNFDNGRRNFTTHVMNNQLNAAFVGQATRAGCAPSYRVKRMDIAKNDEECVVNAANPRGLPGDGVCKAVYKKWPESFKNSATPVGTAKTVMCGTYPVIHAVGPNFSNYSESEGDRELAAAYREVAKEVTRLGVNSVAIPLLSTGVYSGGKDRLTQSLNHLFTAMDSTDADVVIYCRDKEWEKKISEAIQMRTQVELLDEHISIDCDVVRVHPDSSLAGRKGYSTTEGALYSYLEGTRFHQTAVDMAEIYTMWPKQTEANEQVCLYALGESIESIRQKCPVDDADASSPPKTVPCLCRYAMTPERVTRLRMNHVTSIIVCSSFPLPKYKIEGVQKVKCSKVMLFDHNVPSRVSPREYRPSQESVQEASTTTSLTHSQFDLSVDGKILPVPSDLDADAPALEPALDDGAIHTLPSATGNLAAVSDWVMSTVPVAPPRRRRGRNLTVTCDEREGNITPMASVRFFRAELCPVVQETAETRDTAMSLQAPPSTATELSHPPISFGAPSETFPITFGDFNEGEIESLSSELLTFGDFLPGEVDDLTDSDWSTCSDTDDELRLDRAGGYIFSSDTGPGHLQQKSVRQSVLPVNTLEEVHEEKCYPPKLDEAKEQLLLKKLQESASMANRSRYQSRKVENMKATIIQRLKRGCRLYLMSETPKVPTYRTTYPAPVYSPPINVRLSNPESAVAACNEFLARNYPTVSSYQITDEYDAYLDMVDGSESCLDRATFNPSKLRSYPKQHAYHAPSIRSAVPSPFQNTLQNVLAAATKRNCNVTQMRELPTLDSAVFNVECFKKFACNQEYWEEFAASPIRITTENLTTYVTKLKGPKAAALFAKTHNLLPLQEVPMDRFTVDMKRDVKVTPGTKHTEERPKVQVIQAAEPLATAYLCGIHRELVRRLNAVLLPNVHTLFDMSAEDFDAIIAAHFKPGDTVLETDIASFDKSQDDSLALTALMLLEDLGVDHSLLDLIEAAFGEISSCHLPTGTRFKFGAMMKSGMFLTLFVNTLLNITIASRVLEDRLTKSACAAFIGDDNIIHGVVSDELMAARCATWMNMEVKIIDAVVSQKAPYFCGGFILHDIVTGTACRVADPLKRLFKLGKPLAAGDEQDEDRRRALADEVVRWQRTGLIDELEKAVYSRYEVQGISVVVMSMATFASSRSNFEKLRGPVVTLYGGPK
SMILES,"activity change, negative = inhibition",outcome,Potency
CC(=O)c1ccc(NS(=O)(=O)c2ccc(-c3cc(C)no3)s2)cc1,-10.1% (inactive),,
CCC(=O)N1N=C(c2ccc(OC)cc2)CC1c1cn(-c2ccccc2)nc1-c1cccs1 (configuration not stated),-18.6% (inactive),,
Cc1cc(C)cc(NC(=O)CSc2nc(=O)n(CCN3CCOCC3)c3c2CCC3)c1,-16.5% (inactive),,
CCc1nc(-c2ccc(OC3CCN(C(=O)Cc4c[nH]c5ccccc45)C3)cc2)no1 (configuration not stated),-4.97% (inactive),,
COc1cccc(-n2ccn(CC(=O)NCc3ccc(C)cc3)c(=O)c2=O)c1,-14.9% (inactive),,
Cc1ccc(NC(=O)CSc2nc3c(c(=O)[nH]2)CN(Cc2ccc4c(c2)OCO4)CC3)cc1C,-21.7% (inactive),,
C=CC(=O)c1ccc2ccccc2c1,,,9.88 µM (active)
FC(F)(F)c1cc(Nc2nc3ccccc3c3nncn23)ccc1Cl,-5.64% (inactive),,
Cc1c(Cl)cccc1NC(=O)N1CCN(C(=O)c2nsc3ccccc23)CC1,-22.7% (inactive),,
CCOc1ccc(N(CC)C(=O)C2CCN(S(=O)(=O)c3cccc4nonc34)CC2)cc1,-21.2% (inactive),,
CCOc1ccc(NC(=O)c2c(NC(=O)Cc3ccccc3)sc3c2CCCCC3)cc1,,,8.91 µM (active)
CCOc1ccc(N(Cc2ccccc2)C(=O)c2nc(SCC)ncc2Cl)cc1,4.15% (inactive),,
Cc1cc(C(=O)Nc2cccc(C(F)(F)F)c2)c2c(C)nn(-c3cccc(F)c3)c2n1,46.5% (inactive),,
O=C(Nc1ncc(Cc2ccc(C(F)(F)F)cc2)s1)c1cnc(-c2ccccc2)o1,-4.65% (inactive),,
CNC(=O)[C@@H](Cc1ccccc1)N1CCC[C@H]1C(=O)NCC1CC1,-2.23% [at 39.2 µM] (inactive),,
Cc1ccc(C2CCN(C(=O)c3cnn(-c4ccccc4Cl)c3C3CCN(C(=O)OC(C)(C)C)CC3)C2)cc1 (configuration not stated),-9.46% (inactive),,
O=C(CCc1cn(Cc2ccc(F)cc2)c2ccccc12)NC1CCCCC1,-6.32% (inactive),,
COc1ccc(CNC(=O)c2cc3c(s2)CN(C2CC2)C3)cc1OC,,inactive,
CCc1ccc(C(=O)CC2(O)C(=O)N(CCc3ccccc3)c3ccc(Br)cc32)cc1 (configuration not stated),-13.5% (inactive),,
COc1cccc(CNc2ccc(S(=O)(=O)Nc3cc(C)on3)cc2)c1O,,inactive,
COc1ccc(CCn2cc3c(c2-c2ccc(Br)cc2)c(=O)n(C)c(=O)n3C)cc1OC,-19.2% (inactive),,
COCCNc1ncnc2c1c(-c1ccccc1)cn2-c1ccc(C)c(Cl)c1,-18.5% (inactive),,
N#Cc1cc(-c2nc(Nc3ccc(F)c(F)c3)c3ccccc3n2)ccn1,,inactive,
COc1ccc(CCNS(=O)(=O)c2cc(-c3cc(C)no3)ccc2C)cc1OC,-12.3% (inactive),,

SMILES,"activity change, negative = inhibition",outcome,Potency
COc1ccc(Cl)cc1S(=O)(=O)N1CCC(c2ccncc2)CC1,-8.44% (inactive),,
COc1ccccc1OCCCn1c(-c2ccc(Cl)cc2)nc2ccccc2c1=O,-10.8% (inactive),,
CCC(CC)c1nn2cc(-c3ccccc3)nc2s1,-32.1% (inactive),,
CC1=C[C@@H](CNC2CCOCC2)[C@H](C(C)C)C[C@H]1Cc1nc2ccc(F)cc2[nH]1,3.26% [at 39.2 µM] (inactive),,
O=C(CC1N=C2c3ccccc3N=C(SCc3cccc(Cl)c3)N2C1=O)NCc1ccc2c(c1)OCO2 (configuration not stated),-20.2% (inactive),,
COc1ccc(NC(=O)CSc2nnc(-c3nnn(-c4ccc(F)cc4)c3C)o2)cc1,-14.4% (inactive),,
Cc1ccc(N2CCN(C(=O)CCc3c(C)nc4c(c3C)c(=O)n(C)c(=O)n4C)CC2)c(C)c1,-6.64% (inactive),,
Cc1ccc(Cl)cc1NC(=O)C1CCCN(c2cnccn2)C1 (configuration not stated),,inactive,
COCCCN1CCC(NC(=O)c2cc(Cl)c(N)c3c2OCC3)CC1,-1.5% (inactive),,
COc1ccc(N2Cc3cccc(C(=O)O)c3C2=O)cc1OC,-3.96% (inactive),,
C/C(=C\CC[C@@H](C)[C@H]1CC(O)[C@@]2(C)C3CC[C@H]4C(C)(C)[C@@H](OC5OCC(O)C(O)C5OC5OC(CO)C(O)C(O)C5O)CC[C@@]45C[C@@]35CC(O)[C@]12C)C(=O)O (some centres not stated),-6.9% [at 10 µM] (inactive),,
COCc1nc(C2CC(N)C2)cc(N2CCC(Cn3cccn3)CC2)n1 (configuration not stated),-3.16% (inactive),,
Cc1ccccc1[C@@H](C(=O)NC1CCCCC1)N(C(=O)Cn1ccnc1C)c1cccc(F)c1,4.93% (inactive),,
CC(C)(C)c1cc(C(=O)O)c(NC(=O)Nc2ccc3[nH]ncc3c2)s1,3.33% (inactive),,
COc1ccccc1-c1nnc2n1N=C(c1ccc(OC(F)F)c(OCC3CC3)c1)CS2,-5.34% (inactive),,
CC(Nc1ncnc2ccc(-c3ccc4c(c3)OCO4)cc12)c1ccco1 (configuration not stated),,inactive,
Cc1nc(C(=O)N2CCn3nc(Cc4ccccc4)cc3C2)cs1,,inactive,
CCCC12CN3CC(CCC)(CN(C1)C3c1c[nH]c3ccc(OC)cc13)C2=O (configuration not stated),8.29% (inactive),,
CNC(=O)[C@@H]1C[C@@H](O)CN1C1CCN(C(=O)C2(c3ccccc3)CC2)CC1,,inactive,
Cc1cccc(Nc2nc(C)nc(N)c2S(=O)(=O)c2ccccc2)c1,,inactive,
COc1ccc(C2=NS(=O)(=O)N(C)C(C(=O)NC(C)c3ccccc3)=C2)cc1 (configuration not stated),-13.3% (inactive),,
C=CC1C(OC2OC(CO)C(O)C(O)C2O)OC=C(C(=O)OC)C1CC1CC(=O)CC(CCc2ccc(O)cc2)O1 (configuration not stated),7.34% [at 10 µM],,
CN1CCN(C(=O)c2ccc(-c3cnc4c(O)ccc(C(=O)O)c4c3)cc2)CC1,,inactive,
